# According to the supplement of paper PMC11732987, “Enantioselective OTUD7B fragment discovery through chemoproteomics screening and high-throughput optimisation” (Communications Chemistry, 2025):
# A number with no mark means an inactive call.
# Columns and labels:
# Test in all cases: log2 ratio of Biotin-Ahx-Ub-VS probe labelling (fragment/DMSO); higher = less target engagement (more negative = stronger competition), active = hit call of the paper (q ≤ 0.05, log2 ratio ≤ -1)
# Settings in all cases: compound concentration: 200 uM; treatment time: 3 h
# USP9X = USP9X (UniProt Q93008)
# Chain of USP9X (Q93008 whole entry, the tested form may be a part): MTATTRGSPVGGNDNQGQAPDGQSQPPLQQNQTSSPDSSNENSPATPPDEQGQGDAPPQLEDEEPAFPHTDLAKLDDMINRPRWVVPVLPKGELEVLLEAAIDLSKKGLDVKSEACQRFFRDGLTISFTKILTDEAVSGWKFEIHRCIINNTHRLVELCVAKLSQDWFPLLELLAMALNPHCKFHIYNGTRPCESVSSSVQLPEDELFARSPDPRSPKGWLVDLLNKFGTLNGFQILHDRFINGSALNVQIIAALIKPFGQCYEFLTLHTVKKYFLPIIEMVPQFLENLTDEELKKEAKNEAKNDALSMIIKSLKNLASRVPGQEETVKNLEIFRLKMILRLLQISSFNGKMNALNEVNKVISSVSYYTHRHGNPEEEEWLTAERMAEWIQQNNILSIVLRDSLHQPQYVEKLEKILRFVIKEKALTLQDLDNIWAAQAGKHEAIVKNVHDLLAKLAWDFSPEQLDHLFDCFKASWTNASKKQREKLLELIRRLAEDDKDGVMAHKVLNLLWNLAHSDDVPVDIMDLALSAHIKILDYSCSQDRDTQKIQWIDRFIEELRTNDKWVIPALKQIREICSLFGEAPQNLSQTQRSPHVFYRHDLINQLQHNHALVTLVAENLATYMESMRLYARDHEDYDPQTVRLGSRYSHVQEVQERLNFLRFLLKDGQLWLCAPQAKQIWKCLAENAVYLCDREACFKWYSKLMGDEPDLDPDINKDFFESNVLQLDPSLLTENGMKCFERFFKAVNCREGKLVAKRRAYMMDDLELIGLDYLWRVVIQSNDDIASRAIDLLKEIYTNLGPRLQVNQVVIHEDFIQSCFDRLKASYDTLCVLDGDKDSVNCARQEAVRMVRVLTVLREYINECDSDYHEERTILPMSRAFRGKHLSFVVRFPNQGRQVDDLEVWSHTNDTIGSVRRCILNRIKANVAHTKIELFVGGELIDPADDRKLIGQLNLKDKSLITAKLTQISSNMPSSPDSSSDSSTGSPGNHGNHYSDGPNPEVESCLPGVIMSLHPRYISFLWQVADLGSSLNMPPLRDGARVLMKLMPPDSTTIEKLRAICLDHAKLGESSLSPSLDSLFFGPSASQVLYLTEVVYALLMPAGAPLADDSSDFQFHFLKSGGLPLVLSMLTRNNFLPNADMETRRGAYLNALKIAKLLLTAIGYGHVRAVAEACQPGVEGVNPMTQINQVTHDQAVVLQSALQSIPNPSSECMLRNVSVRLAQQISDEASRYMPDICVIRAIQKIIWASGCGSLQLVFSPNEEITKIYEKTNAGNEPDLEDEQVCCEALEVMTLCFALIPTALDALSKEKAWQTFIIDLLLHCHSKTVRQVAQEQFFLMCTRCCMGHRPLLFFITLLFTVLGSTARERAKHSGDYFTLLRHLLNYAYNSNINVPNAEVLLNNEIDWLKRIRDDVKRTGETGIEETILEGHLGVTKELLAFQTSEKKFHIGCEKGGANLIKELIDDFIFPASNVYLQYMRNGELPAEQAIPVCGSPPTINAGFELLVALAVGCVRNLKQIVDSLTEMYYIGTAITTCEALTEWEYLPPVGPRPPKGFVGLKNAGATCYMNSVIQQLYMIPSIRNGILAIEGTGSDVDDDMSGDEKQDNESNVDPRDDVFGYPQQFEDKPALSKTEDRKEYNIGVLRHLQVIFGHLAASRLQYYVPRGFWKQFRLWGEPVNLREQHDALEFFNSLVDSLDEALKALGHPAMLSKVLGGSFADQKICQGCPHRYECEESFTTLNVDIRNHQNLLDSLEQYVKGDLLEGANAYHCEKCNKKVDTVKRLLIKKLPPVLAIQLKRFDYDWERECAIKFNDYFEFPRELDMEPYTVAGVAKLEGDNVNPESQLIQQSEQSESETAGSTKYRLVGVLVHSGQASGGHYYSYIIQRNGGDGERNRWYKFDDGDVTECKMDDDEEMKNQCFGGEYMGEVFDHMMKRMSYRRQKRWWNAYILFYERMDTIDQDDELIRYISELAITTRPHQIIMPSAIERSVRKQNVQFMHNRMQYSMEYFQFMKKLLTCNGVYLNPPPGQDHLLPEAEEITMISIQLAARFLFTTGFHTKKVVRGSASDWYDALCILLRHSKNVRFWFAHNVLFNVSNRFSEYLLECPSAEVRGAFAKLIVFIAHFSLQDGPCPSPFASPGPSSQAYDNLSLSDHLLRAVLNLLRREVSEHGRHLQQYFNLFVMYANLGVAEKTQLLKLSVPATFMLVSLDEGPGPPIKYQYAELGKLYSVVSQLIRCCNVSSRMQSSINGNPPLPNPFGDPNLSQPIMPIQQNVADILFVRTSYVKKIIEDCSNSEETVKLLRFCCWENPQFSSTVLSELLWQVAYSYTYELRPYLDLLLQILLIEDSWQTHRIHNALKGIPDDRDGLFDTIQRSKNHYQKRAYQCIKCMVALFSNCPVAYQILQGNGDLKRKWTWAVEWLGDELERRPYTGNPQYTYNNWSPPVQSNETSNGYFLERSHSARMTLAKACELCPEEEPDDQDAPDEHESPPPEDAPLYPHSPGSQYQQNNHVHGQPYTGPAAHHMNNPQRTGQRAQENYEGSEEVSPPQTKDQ
# Summary of the method: (§1)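 Fragment (200 µM) or vehicle was incubated for 3 h with triplicate HEK293T lysate samples of 495 µg, which were then treated with Biotin-Ahx-Ub-VS at 0.5 µM final for 1 h. Labelled DUBs were enriched on NeutrAvidin, digested with LysC and trypsin, and analysed by diaPASEF LC-MS/MS. Values are average log2 fragment/vehicle ratios from an unpaired t-test on global-median-normalised Spectronaut label-free quantities, using proteins with ≥2 unique peptides.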
# UniProt O00487 = molecular target: UniProt O00487
# Summary of the method: as §1
# UniProt O00507 = molecular target: UniProt O00507
# Chain of UniProt O00507 (O00507 whole entry): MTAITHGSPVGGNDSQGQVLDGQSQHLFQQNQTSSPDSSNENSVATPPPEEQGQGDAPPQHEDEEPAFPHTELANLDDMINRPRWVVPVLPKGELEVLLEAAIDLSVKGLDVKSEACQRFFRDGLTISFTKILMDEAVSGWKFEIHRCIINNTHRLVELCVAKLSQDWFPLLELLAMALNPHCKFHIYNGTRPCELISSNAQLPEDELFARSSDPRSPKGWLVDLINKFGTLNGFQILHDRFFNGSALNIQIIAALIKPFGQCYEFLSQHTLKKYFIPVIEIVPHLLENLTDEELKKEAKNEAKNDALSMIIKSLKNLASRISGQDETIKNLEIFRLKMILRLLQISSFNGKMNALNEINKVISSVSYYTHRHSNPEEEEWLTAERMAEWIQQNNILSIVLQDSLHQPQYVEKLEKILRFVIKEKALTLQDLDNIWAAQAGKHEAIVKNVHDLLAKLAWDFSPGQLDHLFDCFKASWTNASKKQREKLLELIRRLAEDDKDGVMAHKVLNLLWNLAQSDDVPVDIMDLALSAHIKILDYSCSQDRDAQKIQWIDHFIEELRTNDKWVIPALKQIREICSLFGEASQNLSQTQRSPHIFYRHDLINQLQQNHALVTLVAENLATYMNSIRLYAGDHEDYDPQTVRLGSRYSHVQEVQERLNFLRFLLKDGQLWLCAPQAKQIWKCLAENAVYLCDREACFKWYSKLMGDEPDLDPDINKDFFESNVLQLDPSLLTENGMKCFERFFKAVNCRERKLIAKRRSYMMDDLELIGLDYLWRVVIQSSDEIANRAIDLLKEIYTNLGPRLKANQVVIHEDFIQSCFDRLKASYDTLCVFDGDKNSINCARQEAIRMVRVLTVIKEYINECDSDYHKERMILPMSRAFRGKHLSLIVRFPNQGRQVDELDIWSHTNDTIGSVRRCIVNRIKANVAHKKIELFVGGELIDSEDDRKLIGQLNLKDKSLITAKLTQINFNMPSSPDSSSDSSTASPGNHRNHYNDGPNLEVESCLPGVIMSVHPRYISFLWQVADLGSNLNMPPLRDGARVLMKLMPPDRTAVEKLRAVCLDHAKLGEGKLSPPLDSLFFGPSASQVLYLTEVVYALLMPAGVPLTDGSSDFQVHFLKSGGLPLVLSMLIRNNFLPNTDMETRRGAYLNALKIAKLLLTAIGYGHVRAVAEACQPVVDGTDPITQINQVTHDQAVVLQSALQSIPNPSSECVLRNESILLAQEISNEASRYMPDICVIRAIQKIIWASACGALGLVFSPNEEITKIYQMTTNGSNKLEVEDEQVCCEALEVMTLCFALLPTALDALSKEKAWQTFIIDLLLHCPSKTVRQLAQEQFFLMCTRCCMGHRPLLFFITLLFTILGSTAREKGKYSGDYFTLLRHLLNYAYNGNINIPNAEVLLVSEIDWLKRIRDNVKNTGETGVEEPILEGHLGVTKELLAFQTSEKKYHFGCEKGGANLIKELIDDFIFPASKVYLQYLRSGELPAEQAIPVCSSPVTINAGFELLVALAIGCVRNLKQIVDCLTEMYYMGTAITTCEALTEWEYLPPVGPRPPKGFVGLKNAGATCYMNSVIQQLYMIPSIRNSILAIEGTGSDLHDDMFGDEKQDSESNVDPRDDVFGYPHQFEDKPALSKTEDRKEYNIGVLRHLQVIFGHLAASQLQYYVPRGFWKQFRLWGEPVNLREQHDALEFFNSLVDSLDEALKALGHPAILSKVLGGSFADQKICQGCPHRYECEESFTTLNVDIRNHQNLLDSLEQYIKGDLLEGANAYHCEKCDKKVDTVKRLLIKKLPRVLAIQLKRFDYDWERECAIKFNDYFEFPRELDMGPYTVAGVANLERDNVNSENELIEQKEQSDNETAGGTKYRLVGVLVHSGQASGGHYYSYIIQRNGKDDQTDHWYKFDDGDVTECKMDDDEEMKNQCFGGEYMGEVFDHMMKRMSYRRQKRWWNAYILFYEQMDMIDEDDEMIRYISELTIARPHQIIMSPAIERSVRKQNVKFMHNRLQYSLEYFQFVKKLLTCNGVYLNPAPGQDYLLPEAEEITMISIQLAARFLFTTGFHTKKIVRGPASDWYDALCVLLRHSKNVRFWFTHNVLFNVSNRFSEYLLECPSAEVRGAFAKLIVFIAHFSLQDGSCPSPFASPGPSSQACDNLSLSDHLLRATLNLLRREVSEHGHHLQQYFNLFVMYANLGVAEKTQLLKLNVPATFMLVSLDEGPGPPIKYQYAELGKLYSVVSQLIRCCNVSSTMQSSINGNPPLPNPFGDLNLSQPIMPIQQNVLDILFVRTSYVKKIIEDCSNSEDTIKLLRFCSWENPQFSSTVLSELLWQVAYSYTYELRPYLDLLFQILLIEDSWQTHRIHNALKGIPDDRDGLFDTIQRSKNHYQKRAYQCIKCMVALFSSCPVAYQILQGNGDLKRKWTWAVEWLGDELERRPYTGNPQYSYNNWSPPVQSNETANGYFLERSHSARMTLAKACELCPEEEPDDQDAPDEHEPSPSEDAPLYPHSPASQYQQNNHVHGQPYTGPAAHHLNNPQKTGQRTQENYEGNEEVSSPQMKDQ
# Summary of the method: as §1
# UniProt P51784 = molecular target: UniProt P51784
# Summary of the method: as §1
# UniProt Q5T2D3 = molecular target: T1, UniProt Q5T2D3
# T1 sequence (whole entry): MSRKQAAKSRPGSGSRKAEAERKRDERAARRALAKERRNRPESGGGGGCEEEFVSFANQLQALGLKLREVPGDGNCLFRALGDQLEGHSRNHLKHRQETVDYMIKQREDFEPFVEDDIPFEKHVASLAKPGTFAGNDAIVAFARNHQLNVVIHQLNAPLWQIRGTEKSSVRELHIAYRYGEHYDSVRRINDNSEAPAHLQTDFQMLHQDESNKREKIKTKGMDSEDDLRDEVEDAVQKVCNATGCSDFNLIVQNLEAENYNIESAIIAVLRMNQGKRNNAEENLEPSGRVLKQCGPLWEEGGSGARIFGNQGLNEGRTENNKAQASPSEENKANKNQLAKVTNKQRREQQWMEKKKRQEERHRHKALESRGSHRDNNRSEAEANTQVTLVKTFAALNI
# Summary of the method: as §1
# UniProt Q8TE49 = molecular target: T2, UniProt Q8TE49
# T2 sequence (whole entry): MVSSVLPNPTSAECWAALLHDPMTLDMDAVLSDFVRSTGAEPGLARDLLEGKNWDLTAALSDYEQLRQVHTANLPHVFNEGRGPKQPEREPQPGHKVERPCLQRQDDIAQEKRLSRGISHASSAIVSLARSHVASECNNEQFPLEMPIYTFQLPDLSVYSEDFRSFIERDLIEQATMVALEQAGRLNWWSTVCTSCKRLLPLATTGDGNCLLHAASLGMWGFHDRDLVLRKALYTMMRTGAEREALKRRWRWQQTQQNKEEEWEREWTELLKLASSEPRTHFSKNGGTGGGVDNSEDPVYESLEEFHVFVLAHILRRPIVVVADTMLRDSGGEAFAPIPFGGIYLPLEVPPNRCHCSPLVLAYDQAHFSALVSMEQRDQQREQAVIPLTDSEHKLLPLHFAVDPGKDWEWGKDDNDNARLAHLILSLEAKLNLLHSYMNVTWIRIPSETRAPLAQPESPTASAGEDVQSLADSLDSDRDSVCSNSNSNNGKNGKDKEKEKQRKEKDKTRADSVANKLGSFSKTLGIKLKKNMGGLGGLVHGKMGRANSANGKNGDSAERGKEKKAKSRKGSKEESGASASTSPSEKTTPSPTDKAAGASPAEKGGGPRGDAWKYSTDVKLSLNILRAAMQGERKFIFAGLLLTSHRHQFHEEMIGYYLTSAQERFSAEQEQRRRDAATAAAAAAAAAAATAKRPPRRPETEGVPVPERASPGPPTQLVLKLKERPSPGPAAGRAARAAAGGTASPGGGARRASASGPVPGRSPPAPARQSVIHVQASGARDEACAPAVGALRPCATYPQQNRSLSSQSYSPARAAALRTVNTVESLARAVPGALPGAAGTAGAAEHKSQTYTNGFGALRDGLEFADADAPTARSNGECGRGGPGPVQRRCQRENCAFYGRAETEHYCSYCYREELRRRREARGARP
# Summary of the method: as §1
# UniProt Q9P2H5 = molecular target: T3, UniProt Q9P2H5
# T3 sequence (whole entry): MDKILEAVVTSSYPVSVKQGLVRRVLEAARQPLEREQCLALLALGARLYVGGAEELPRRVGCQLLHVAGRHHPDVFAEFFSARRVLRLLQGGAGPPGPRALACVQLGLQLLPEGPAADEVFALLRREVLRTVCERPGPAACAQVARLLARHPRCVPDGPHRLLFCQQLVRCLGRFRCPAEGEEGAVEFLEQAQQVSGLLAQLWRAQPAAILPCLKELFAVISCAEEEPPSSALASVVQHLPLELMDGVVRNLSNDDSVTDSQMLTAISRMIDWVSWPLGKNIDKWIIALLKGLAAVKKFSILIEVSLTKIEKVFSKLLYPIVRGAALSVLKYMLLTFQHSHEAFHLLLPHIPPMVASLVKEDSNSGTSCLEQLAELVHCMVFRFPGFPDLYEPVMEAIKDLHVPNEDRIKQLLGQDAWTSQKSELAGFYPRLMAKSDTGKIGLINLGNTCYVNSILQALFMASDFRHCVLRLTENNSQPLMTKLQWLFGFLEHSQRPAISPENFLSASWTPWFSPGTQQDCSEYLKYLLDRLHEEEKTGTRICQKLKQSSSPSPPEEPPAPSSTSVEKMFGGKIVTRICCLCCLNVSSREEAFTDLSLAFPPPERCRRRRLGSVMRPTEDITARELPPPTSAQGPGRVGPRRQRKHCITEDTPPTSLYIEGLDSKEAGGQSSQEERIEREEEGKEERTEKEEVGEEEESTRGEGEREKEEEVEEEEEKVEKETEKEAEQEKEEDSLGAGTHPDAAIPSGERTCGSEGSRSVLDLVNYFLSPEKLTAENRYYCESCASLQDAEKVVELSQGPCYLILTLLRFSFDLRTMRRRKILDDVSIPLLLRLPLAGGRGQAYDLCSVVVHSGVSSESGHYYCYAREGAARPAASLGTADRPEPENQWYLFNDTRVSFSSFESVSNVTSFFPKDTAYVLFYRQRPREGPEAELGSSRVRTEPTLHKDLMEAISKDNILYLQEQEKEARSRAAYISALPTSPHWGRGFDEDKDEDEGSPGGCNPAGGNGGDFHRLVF
# Summary of the method: as §1
# UniProt Q9UGI0 = molecular target: T4, UniProt Q9UGI0
# T4 sequence (whole entry): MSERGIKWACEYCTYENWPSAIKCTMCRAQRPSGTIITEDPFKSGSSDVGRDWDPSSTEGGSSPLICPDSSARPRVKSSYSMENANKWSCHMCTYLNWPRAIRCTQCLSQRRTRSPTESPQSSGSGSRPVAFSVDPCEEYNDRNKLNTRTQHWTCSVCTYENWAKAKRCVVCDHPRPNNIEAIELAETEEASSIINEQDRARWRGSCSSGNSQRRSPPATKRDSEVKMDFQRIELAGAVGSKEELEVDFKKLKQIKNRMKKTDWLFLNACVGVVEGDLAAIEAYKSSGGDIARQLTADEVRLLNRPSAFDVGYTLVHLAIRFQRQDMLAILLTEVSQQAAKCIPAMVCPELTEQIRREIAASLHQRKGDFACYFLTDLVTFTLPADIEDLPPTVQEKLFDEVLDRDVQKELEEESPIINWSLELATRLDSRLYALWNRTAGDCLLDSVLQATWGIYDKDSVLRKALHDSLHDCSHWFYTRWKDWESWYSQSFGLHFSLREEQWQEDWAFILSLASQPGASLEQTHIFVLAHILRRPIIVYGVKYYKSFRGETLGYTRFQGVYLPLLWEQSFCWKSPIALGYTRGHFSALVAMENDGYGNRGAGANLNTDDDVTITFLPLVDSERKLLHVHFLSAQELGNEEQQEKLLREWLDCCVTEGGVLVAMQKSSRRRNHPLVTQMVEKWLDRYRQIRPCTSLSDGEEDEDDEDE
# Summary of the method: as §1
# YOD1 = molecular target: T5, YOD1 (UniProt Q5VVQ6)
# T5 sequence (whole entry): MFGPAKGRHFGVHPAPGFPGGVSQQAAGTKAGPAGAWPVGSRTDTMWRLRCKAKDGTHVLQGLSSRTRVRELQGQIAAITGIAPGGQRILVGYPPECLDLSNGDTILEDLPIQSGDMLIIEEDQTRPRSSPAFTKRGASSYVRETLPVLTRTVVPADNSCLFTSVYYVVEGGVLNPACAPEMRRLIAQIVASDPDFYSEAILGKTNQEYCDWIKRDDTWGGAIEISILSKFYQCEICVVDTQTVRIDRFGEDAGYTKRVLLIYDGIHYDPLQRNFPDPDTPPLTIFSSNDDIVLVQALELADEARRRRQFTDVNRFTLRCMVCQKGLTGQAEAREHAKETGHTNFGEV
# Summary of the method: as §1
structure (smiles),measurement,setting,value
NS(=O)(=O)c1ccc(Cl)c(NC(=O)CCl)c1,log2 ratio of Biotin-Ahx-Ub-VS probe labelling,USP9X,-0.31
same,log2 ratio of Biotin-Ahx-Ub-VS probe labelling,UniProt O00487,-0.0819
same,log2 ratio of Biotin-Ahx-Ub-VS probe labelling,UniProt O00507,-0.168
same,log2 ratio of Biotin-Ahx-Ub-VS probe labelling,UniProt P51784,0.0886
same,log2 ratio of Biotin-Ahx-Ub-VS probe labelling,UniProt Q5T2D3,-0.424
same,log2 ratio of Biotin-Ahx-Ub-VS probe labelling,UniProt Q8TE49,-1.53 (active)
same,log2 ratio of Biotin-Ahx-Ub-VS probe labelling,UniProt Q9P2H5,-0.0565
same,log2 ratio of Biotin-Ahx-Ub-VS probe labelling,UniProt Q9UGI0,-0.791
same,log2 ratio of Biotin-Ahx-Ub-VS probe labelling,YOD1,-0.361
